Experimental data from PubChem BioAssay.
Results with a measured potency or affinity are listed apart. The source made the active and inactive calls. The limit is not given here; nearly all actives have IC50 up to about 0.91 µM.

molecular target: Calcium-dependent protein kinase 4 (Plasmodium falciparum (isolate 3D7)) (UniProt Q8IBS5); assay: PfCDPK4 kinase inhibitors, biochemical, TCAMS library (AID 1159588); settings: recombinant PfCDPK4, Kinase-Glo ATP depletion luminescence
Sequence (Q8IBS5 whole entry, looked up): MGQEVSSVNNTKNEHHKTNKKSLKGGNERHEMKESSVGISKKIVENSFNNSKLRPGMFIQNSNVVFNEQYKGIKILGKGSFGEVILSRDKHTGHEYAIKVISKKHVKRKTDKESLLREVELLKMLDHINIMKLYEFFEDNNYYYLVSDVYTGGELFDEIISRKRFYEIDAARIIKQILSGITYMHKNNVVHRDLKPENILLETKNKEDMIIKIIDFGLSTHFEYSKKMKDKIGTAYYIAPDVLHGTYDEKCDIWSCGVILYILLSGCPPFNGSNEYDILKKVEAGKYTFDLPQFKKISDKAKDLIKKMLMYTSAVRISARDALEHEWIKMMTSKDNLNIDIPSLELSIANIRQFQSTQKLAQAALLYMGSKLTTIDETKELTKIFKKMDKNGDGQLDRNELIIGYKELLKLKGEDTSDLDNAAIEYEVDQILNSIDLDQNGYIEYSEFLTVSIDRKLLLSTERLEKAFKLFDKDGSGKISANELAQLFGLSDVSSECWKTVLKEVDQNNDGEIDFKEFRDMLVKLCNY

outcome, inactive:
CCCCNCc1ccc(-c2nc(CN(Cc3ccc(Cl)c(Cl)c3)S(=O)(=O)c3ccc(NC(C)=O)cc3)cs2)cc1
CC(=O)Nc1nc(C(=O)Nc2cccc(-c3ccc4c(cnn4CC4CC4)c3)c2)cs1
CCc1c[nH]c2c(N3CCCC3=O)cc(C(=O)N[C@@H](Cc3ccccc3)[C@H](O)CNC(C)(C)CCCC(C)C)cc12
Nc1ncnc2cc(-c3cccc(S(N)(=O)=O)c3)sc12
COc1cc(F)c2ncc(Cl)c(C(O)CN3CCC(NC(=O)c4ccc5c(n4)NC(=O)CO5)CC3)c2c1 (centres undefined)
CCN(CC)C(=S)N=Nc1c(O)[nH]c2c(C)cccc12
CCCCCCCCCn1c(NCc2cc(Cl)ccc2O)nc2ccccc21
CCCC(CNCc1cccc(C)c1)CNc1cc(=O)c2ccccc2[nH]1 (centres undefined)
CCOc1ccc(-c2nonc2NC(=O)c2cccs2)cc1OCC
COc1ccc2nccc([C@@H](O)CN3CCC(NCc4[nH]c5ccccc5c4F)CC3)c2c1
CCc1c(CCNCCCCCCNCCc2ccc(OC)c(OC)c2CC)ccc(OC)c1OC
COc1ccc2nccc(NN=Cc3ccc(F)cc3)c2c1
COc1ccc(-c2ccccc2CNC2Cc3ccccc3C2)cc1S(=O)(=O)NCCN1CCCC1
Cc1ccc(N/C(N)=N/c2ncccc2OCc2c(F)cccc2Cl)cc1
Cc1nc(N)nc(N)c1-c1ccc(Br)cc1
CN(C)CCN(C)Cc1ccc(-c2ccc(NC(=O)c3cccc(Cl)c3)cc2)cc1
CN1CCN(c2cc(NC(=O)c3ccc(-c4ccc(Cl)cc4)cc3)ccc2Cl)CC1
O=C(NCCCCN1CCN(c2cccc3c2OCCO3)CC1)c1ccc(NC(=O)c2cc(Cl)cc(Cl)c2)cc1
O=C(COc1ccc(Cl)c(Cl)c1)NCCCCCN1CCCN(C(=O)Nc2cc(Cl)cc(Cl)c2)CC1
CCN(CCCN1CCCCC1)c1cc(C)nc(Nc2cc(Br)ccc2C)n1
COc1ccc(-c2ccc(Nc3cccc(S(=O)(=O)CCN4CCC(CCN(C)C)CC4)c3)nc2)cn1
O=C(Nc1cccc(-c2csc(-c3nc4ccccc4[nH]3)c2)c1)c1ccoc1
CC(C)CNC(=O)c1cncc(-c2cccc(CNC3Cc4ccccc4C3)c2)c1
CN(Cc1cccc(O)c1)C1CCCN(c2cc(NC(=O)c3ccc(F)cc3)ccn2)C1 (centres undefined)
COCCNCc1ccc(-c2cccc(CN(C(=O)NCCc3ccccc3)C3CCN(Cc4ccccc4)CC3)c2)cc1
O=C(NCc1cccc(CN2CCOCC2)c1)c1cc(Br)cc(N2CCN(c3ccncc3)CC2)c1
CC(Oc1c(C2CCN(CCCCNC(=O)c3ccc(-c4ccc(Cl)cc4)cc3)CC2)ccc2c1CCCC2)C(N)=O (centres undefined)
CCn1ncc(Cl)c1CN(C)S(=O)(=O)c1ccc(Br)cc1
NS(=O)(=O)c1ccc(CNC(=O)c2cnc3c(O)cccc3c2Nc2cccc(NC(=O)c3ccc(Cl)c(Cl)c3)c2)cc1
CC(C)C[C@H]1C(=O)N[C@H](C2Cc3ccccc3C2)C(=O)N1[C@@H](C(=O)Nc1ccccc1OCc1ccccc1)c1ccc(F)cc1F
COc1ccc(CN(C)CCCOc2ccc(NC(=O)c3cccc4c(=O)c5cccc(C)c5[nH]c34)cc2)cc1OC
CCCC1N=C(N)N=C(N)N1c1ccc(OC)cc1 (centres undefined)
OCc1ccc2nc3c(cc2c1)-c1cccc2cccc-3c12
COc1ccc(C)c(Nc2ccnc(Nc3ccc(-c4cnc[nH]4)cc3)n2)c1
Cc1[nH]c(C)c(-c2ccc(OCc3ccccc3)cc2)c(=O)c1Br
CCOc1ccc2nc(C)cc(NN=Cc3cccnc3)c2c1
CN(C)CCNC(=O)c1ccc(-c2cnc3ccc(NCc4ccc(Cl)c(Cl)c4)nn23)cc1
COc1cccc(NC(=O)c2cc([N+](=O)[O-])ccc2NC(=O)CN2CCc3ccccc3C2)c1
CCNC(=O)NC1CCN(Cc2c(-c3cccs3)nc3ccccc3c2C(=O)N[C@@H](C)C2CCCCC2)CC1
